This is a sample that favours compounds with a hit; in the whole collection about 19% have one here.
KB-V1 MDR tox: KB-V1 MDR subline cytotoxicity. KB-V1 MDR cells viability, CellTiter-Glo, 72 h. Potency, µM (highest dose often 46.1 µM), most hits filed as cytotoxic. 3.4% of 400,000 active. AID 1347076; also: nearly all actives have a fitted effect of over 60% in size
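Cytotoxicity via CellTiter-Glo luminescence after 72 h compound exposure at 37 degrees C. Cells: drug-selected KB-V1 line, DMEM phenol-red free plus 10% FBS. Compounds tested at multiple concentrations; normalized data fitted to concentration-effect curves.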
DT40 TDP1 no CPT: qHTS for Inhibitors of human tyrosyl-DNA phosphodiesterase 1 (TDP1): qHTS in cells in absence of CPT. 15% of 420,000 active. DT40 Tdp1-/- hTDP1 cells, no CPT, ATP luminescence, 48 h. Potency, µM (highest dose often 46.2 µM), usual class: inhibitors; also: nearly all actives have a fitted effect of over 55% in size
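Luminescent ATP content (CellTiter-Glo) served as the growth readout. Knockout chicken DT40 cells expressing human TDP1 were exposed to compounds without camptothecin for a minimum 48 hr at 37 °C.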
DT40 TDP1 CPT: growth inhibition of DT40 Tdp1-/-;hTDP1 cells with camptothecin (screen for TDP1 inhibitors). chicken DT40 Tdp1-/-;hTDP1 cells + 20 nM CPT, ATP luminescence, 48 h. Potency, µM (top dose mostly 46.2 µM), most hits filed as inhibitors. 12% of 420,000 active; also: nearly all actives have a fitted effect of over 55% in size
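Chicken DT40 Tdp1-/- cells stably complemented with human TDP1 were seeded at 400 cells/well in medium containing 20 nM camptothecin, exposed to pin-transferred compounds, and grown at 37 °C for at least 48 hr. Viability was read as ATP luminescence.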
HT1080-NT tox: kills 2HG-producing HT-1080-NT fibrosarcoma cells. HT-1080-NT fibrosarcoma viability, CellTiter-Glo ATP luminescence, 48 h. Potency, µM (doses to about 46.1 µM), hits mostly cytotoxic. 1.6% of 360,000 active. AID 686970;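 also: NT is the 2HG producing partner of a matched IDH1 knockdown line; nearly all actives have a fitted effect of over 55% in size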
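Fibrosarcoma NT cells, 750 per well in 5% FBS RPMI, were exposed to compound for 48 hours. Viability: CellTiter-Glo luminescence.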
KB-3-1 tox: kills parental KB-3-1 adenocarcinoma cells. KB-3-1 viability, CellTiter-Glo ATP luminescence, 72 h. Potency, µM (series often up to 46.1 µM), most hits filed as cytotoxic. 1.4% of 400,000 active. AID 1347075; also: nearly all actives have a fitted effect of over 60% in size
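Luminescent ATP read-out (CellTiter-Glo) measures survival of drug-naive KB-3-1 cells after 72 h compound exposure at 37 °C. Titration series was screened from lowest to highest concentration, with DMSO vehicle plates as background controls.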
HT1080 IDH1KD tx: HT-1080 IDH1 knockdown cell toxicity (counter line); Potency, µM (titrated, usually from 46.1 µM), hits mostly cytotoxic; 2% of 360,000 active; HT-1080 IDH1 knockdown viability, ATP luminescence, 48 h
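HT-1080-IDH1KD cells (IDH1 knocked down), 750/well in RPMI with 5% FBS, treated with compound 48 h at 37 degrees C. Viability by CellTiter-Glo luminescence, normalised to DMSO and no-cell wells; concentration-response curves classed.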
A number is an active result; . = inactive; ? = inconclusive; / = not tested or not shown. Calls follow the shape of the dose curve; as a rule, active = well fitted curve in the direction sought with a large enough effect; inconclusive = small, poorly fitted or top-dose-only effect, or another doubt; inactive = no such curve, though single readings can be large; an effect the other way counts as inactive or inconclusive.

SMILES	KB-V1 MDR tox	DT40 TDP1 no CPT	DT40 TDP1 CPT	HT1080-NT tox	KB-3-1 tox	HT1080 IDH1KD tx
CCCOc1ccc(C2C(=O)N(C3CCCCC3)CC(=O)N2CCC)cc1OC (centres undefined)	.	?	?	.	.	.
O=C(O)C1=C[C@@H](c2csc3ccccc23)C[C@@H](OCc2ccc(CO)cc2)O1	.	.	?	.	.	.
CC1(C)CC(=O)c2cc(C(=O)Nc3ccccc3)c(=O)[nH]c2C1	.	?	.	/	.	/
COc1cc(OC)c(NS(=O)(=O)c2c(C)nc3sc(C)cn3c2=O)cc1Cl	.	15µM	?	/	.	/
COc1ccc(NC(=O)CCCn2c(=O)c3sccc3n(Cc3ccc(C)cc3)c2=O)cc1	.	?	.	.	.	.
CCc1nnc(NC(=O)c2ccccc2NC(=O)C2CCN(C(=O)c3ccco3)CC2)s1	.	11µM	14µM	/	?	/
CCC1(c2ccccc2)NC(=O)N(CC(=O)Nc2cc(S(=O)(=O)N3CCCCCC3)ccc2OC)C1=O (centres undefined)	.	21µM	16µM	.	.	.
CN(C(=O)c1cccc(NC(=O)Cc2cccc([N+](=O)[O-])c2)c1)C1CCCC1	.	?	18.4µM	.	.	.
CCCc1cc(C(=O)Nc2cccc3ccccc23)n(C)n1	.	?	?	.	.	.
CC1CCC(NC(=O)CCNC(=O)c2ccccc2)CC1 (centres undefined)	.	.	.	.	.	.
COc1ccccc1C1c2ccc3ccccc3c2Oc2ncn(CCN(C)C)c(=N)c21 (centres undefined)	?	16µM	?	10µM	?	8.2µM
O=C(c1cccc(Cl)c1)N(Cc1ccco1)Cc1ccccc1Cl	/	.	?	/	/	/
Cc1ccc(S(=O)(=O)N2CCC(=O)N(C(CO)C(C)C)CC2)cc1 (centres undefined)	.	.	.	.	.	.
CCOc1cc(/C=N\NC(=O)c2ccc(NC(=O)C(C)(C)C)cc2)ccc1OC(=O)c1ccc(C)cc1	.	29µM	?	.	.	.
COC(=O)[C@@]1(Cc2ccccc2)[C@H]2C(=O)N(C)C(=O)[C@H]2[C@H]2CN=C(SCc3ccc(C#N)cc3)N21	.	?	?	.	.	.
CCOc1ccc(OCC(=O)N2CCOCC2)cc1	.	.	.	.	.	.
COc1ccc(N=Nc2ccc(O)c3ncccc23)cc1	.	1.46µM	2.06µM	?	.	4.61µM
COc1cccc2c1cc1c(=O)n(CC(=O)NCc3ccc(N(C)C)cc3)nc(C)n12	/	.	.	/	/	/
O=C(/C=C/NNC(=O)c1ccccc1)c1ccc([N+](=O)[O-])cc1	?	9.2µM	6.5µM	?	.	?
O=C(N/N=C1\CC2CC=CC12)c1ccc(O)cc1 (centres undefined)	.	.	.	.	?	.
CC(=O)c1c(C)[nH]c(C(=O)N2CCN(C(=O)c3ccco3)CC2)c1C	.	.	.	.	.	.
O=C(c1ccc(Br)cc1)N1CCN(Cc2ccccc2)CC1	?	.	.	.	.	.
Cc1cc(C)c2c(CC(=O)NCc3ccco3)coc2c1	15µM	?	?	?	?	?
O=C(CCC(=O)Nc1cccc(Cl)c1)N/N=C/c1cc([N+](=O)[O-])ccc1O	.	?	?	?	.	.
Cc1cc(N2CCN(C(=O)c3ccco3)CC2)n2nc(C)c(-c3ccccc3)c2n1	3.66µM	23.1µM	23.1µM	.	?	.
SMILES	KB-V1 MDR tox	DT40 TDP1 no CPT	DT40 TDP1 CPT	HT1080-NT tox	KB-3-1 tox	HT1080 IDH1KD tx
CCc1ccc(CN2CCc3nc(N4CCN(c5ccccc5F)CC4)ncc3C2)cc1	.	18µM	?	/	.	/
CCN(CCCNC(=O)CCCn1c(=O)[nH]c2ccccc2c1=O)c1cccc(C)c1	.	20.6µM	?	.	.	.
COc1ccc(NS(=O)(=O)c2cccc(C(=O)NC3CCN(Cc4ccccc4)CC3)c2)cc1	.	?	15µM	?	.	?
NNC(=O)c1c(O)c2cccc3c2n(c1=O)CCC3	?	.	.	.	.	.
O=C(C[N+]1(CC#Cc2ccccc2)CCCCC1)c1ccc(Cl)cc1	.	3.7µM	12µM	.	.	.
COc1ccc2ccc3c(c2c1)N=CC1(O3)N(C)c2ccccc2C1(C)C (centres undefined)	?	23µM	?	7.9µM	.	6.3µM
CCc1nnc(NC(=O)c2cc(=O)c3cc(C)c(C)cc3o2)s1	?	.	.	/	.	/
CCCn1c(N2CCN(Cc3ccc(Cl)cc3)CC2)nc2ccccc21	?	12µM	?	.	.	.
O=C(COc1ccc(S(=O)(=O)NC2CCCCC2)cc1)N1CCN(c2ccc(F)cc2)CC1	?	21µM	16µM	?	16µM	.
COc1ccc2cc(C(=O)C3CCCN(C(=O)c4snnc4C)C3)ccc2c1 (centres undefined)	.	23µM	16µM	.	.	.
CCn1c(=O)c2sccc2n2c(CCC(=O)Nc3ccc(C(C)C)cc3)nnc12	.	23.1µM	?	/	.	/
COc1ccc(C(=O)OCc2cc(C)ccc2C)cc1S(=O)(=O)N1CCCC1	5.17µM	?	?	.	.	.
CN(CC(=O)NCc1ccco1)CC(=O)Nc1c(Cl)cccc1Cl	/	.	.	.	/	.
NCCC(=O)N[C@H](Cc1cnc[nH]1)C(=O)O	/	.	.	/	/	/
C=CCNCC(=O)N1N=C(c2ccc3ccccc3c2)CC1c1ccc(OC)cc1 (centres undefined)	.	13µM	8.2µM	23µM	.	23µM
COc1cc(OC)c(/C=C/c2ccc3ccccc3[n+]2[O-])c(OC)c1	.	?	?	/	.	/
O=C(Cn1cnc2c(OCc3ccccc3)ncnc21)NCc1ccc2[nH]ccc2c1	.	16µM	?	.	?	.
O=C(NCCN1C(=O)S/C(=C\c2ccc(OC(F)F)cc2)C1=O)c1cnccn1	8.2µM	2.06µM	1.84µM	?	5.8µM	?
Cc1cccc(NC(=O)CSC2=Nc3ccccc3C3=NC(CC(=O)NCc4cccs4)C(=O)N23)c1 (centres undefined)	.	?	?	/	.	/
COc1ccc(Cl)cc1NC(=O)C[n+]1cccc(C)c1	.	?	.	.	.	.
Cc1ccc(C2=NN(C(=O)CSc3nnnn3C)C(c3ccco3)C2)cc1 (centres undefined)	.	?	13µM	.	.	.
CCn1c(SCC(=O)c2c[nH]c3ccccc23)nc2cc(S(=O)(=O)N3CCOCC3)ccc21	.	21µM	15µM	.	.	.
Cc1ccccc1/C(N)=N/OC(=O)N1c2ccccc2Sc2ccccc21	.	12.6µM	11.2µM	.	.	.
COc1ccc(C(=O)Nc2ccc(-c3ccc(C)o3)cc2)cc1S(=O)(=O)N1CCOCC1	.	20.6µM	?	/	.	/
COc1ccc(-c2nc(-c3ccccc3OC)no2)cc1OC	6.5µM	?	?	.	?	.
COc1ccc(CCNC(=O)CCOc2ccc(C(C)(C)C)cc2)cc1OC	?	?	?	.	.	.
CCc1ccccc1NC(=O)c1nnn(Cc2ccc(Cl)cc2)c1N	.	13µM	?	/	.	/

Assay outcomes deposited in PubChem by National Center for Advancing Translational Sciences (NCATS).
